Data on nine molecules can be found in PubChem BioAssay (NCI).

Test systems include SK-MEL-2 melanoma; EKVX NSCLC; SN12C renal; UO-31 renal; TK-10 renal; ACHN renal; CAKI-1 renal; A498 renal; CCRF-CEM leukemia; MOLT-4 leukemia; SR leukemia; OVCAR-8 ovarian; OVCAR-4 ovarian; SK-OV-3 ovarian; IGROV1 ovarian; HS 578T breast; NCI/ADR-RES ovarian; OVCAR-5 ovarian; OVCAR-3 ovarian; RPMI-8226 leukemia.
Common to all, as to assay: NCI-60 one-dose screen, 48 h (100 = growth as untreated, 0 = no growth, -100 = all killed)
Holding throughout (details): 10 µM unless noted

Compounds without any hit were thinned out: in the full panel of roughly 83,000, 20% have a hit.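 96-well plates, one dose, 48 hours. Percent growth reported; active if below 10.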 Values without a mark were called inactive. Active and inactive are the calls of the source.

Turning to `CCCCCCCCCCCC1=NC(C)(C)CN1CC(C)O` (stereo not given), the growth is 63.4% with SK-MEL-2 melanoma; 68.8% in the test on EKVX NSCLC; 69.8% with SN12C renal; 47.6% with UO-31 renal; 91.7% in the test with TK-10 renal; 80.2% in the test on ACHN renal. The growth in the test on CAKI-1 renal was 69.8%; in the test on A498 renal, 99.8%; with CCRF-CEM leukemia, 25.5%; in the test with MOLT-4 leukemia, 25.4%; in the test with SR leukemia it was -61.4% (active); in the test with OVCAR-8 ovarian it was 81.7%. Further, the growth in the test with OVCAR-4 ovarian was 70.2%; in the test on SK-OV-3 ovarian it was 82.6%; in the test with IGROV1 ovarian, 30%; in the test on HS 578T breast, 71.6%; in the test with NCI/ADR-RES ovarian it was 87%.

On to `CC(=O)N1N=C(C2C(=O)N(C)C(=O)N(C)C2=O)CC1c1ccccc1C(=O)O` (stereo not given), for which the growth is 102% in the test on SK-MEL-2 melanoma; 105% in the test with EKVX NSCLC; 101% in the test on SN12C renal; 87.4% in the test with UO-31 renal; 97.6% in the test with TK-10 renal; 98.9% in the test with ACHN renal. The growth was 94.8% with CAKI-1 renal; 91.7% with A498 renal; 94.6% with CCRF-CEM leukemia; 97.1% in the test with MOLT-4 leukemia; 93% with SR leukemia; 103% with OVCAR-8 ovarian. Moreover, the growth in the test with OVCAR-5 ovarian was 104%; in the test with OVCAR-4 ovarian it was 113%; in the test on SK-OV-3 ovarian it was 94.8%; with IGROV1 ovarian, 112%; in the test with OVCAR-3 ovarian it was 109%; in the test with HS 578T breast, 92.1%. The growth in the test on NCI/ADR-RES ovarian is 105%.

For `O=[N+]([O-])c1ccc(N/N=C/c2ccccc2O)nc1`, the growth was 35% in the test on SK-MEL-2 melanoma; 29.7% in the test with EKVX NSCLC; 37.7% in the test on SN12C renal; 25.5% with UO-31 renal; 26.2% in the test with TK-10 renal; 27.3% with ACHN renal. Further, the growth in the test with CAKI-1 renal was 4.68% (active); in the test with A498 renal, 97.8%; in the test on CCRF-CEM leukemia, 17.1%; in the test with MOLT-4 leukemia, 14.3%; with SR leukemia, 14.8%; in the test with OVCAR-8 ovarian it was 24.3%. In addition, the growth with OVCAR-5 ovarian is 60.9%; with OVCAR-4 ovarian it was 39.3%; with SK-OV-3 ovarian it was 32.7%; with IGROV1 ovarian, 18.6%; in the test with OVCAR-3 ovarian, 69.1%; in the test on HS 578T breast, 79.7%. The growth in the test with NCI/ADR-RES ovarian is 21.3%.

Regarding `COc1ccc(N=C2CSc3nnc(-c4cc(F)c(Cl)cc4Cl)n3N2)cc1`, the growth with SK-MEL-2 melanoma is 25.8%; in the test on EKVX NSCLC, 10.8%; in the test on SN12C renal, 7.26% (active); in the test on UO-31 renal, -69.5% (active); in the test on TK-10 renal, -48.1% (active); in the test on ACHN renal it was -26.2% (active). For the same molecule, the growth in the test on CAKI-1 renal was -11.2% (active); in the test with A498 renal, -41.7% (active); in the test with CCRF-CEM leukemia, -24.4% (active); with MOLT-4 leukemia it was -4.82% (active); with RPMI-8226 leukemia, -23.5% (active); with OVCAR-8 ovarian it was 6.26% (active). Also, the growth was -20.5% (active) with OVCAR-5 ovarian; -59.2% (active) in the test on OVCAR-4 ovarian; -42.3% (active) in the test with SK-OV-3 ovarian; -45.1% (active) in the test on IGROV1 ovarian; -74% (active) in the test on OVCAR-3 ovarian; -43.8% (active) in the test on HS 578T breast. Moreover, the growth in the test on NCI/ADR-RES ovarian is 9.18% (active).

In the case of `COc1nccc2c(Sc3ccccc3)nc(N)nc12`, the growth in the test with SK-MEL-2 melanoma is 101%; in the test with EKVX NSCLC it was 117%; with SN12C renal, 105%; with UO-31 renal, 75.3%; in the test on TK-10 renal, 103%; in the test on ACHN renal, 108%. Also, the growth in the test on CAKI-1 renal was 106%; with A498 renal, 76.2%; in the test on CCRF-CEM leukemia, 97.7%; with MOLT-4 leukemia, 94.5%; with RPMI-8226 leukemia, 93.2%; in the test with OVCAR-8 ovarian, 101%. For the same molecule, the growth in the test with OVCAR-5 ovarian is 107%; in the test on OVCAR-4 ovarian it was 99.7%; in the test with SK-OV-3 ovarian it was 114%; in the test on IGROV1 ovarian, 114%; in the test with OVCAR-3 ovarian it was 119%; in the test with HS 578T breast it was 113%. Moreover, the growth with NCI/ADR-RES ovarian was 106%.

As for `N=c1nc(N2CCCCC2)cc(N)n1O`, the growth was 118% in the test with SK-MEL-2 melanoma; 108% in the test with EKVX NSCLC; 98.8% with SN12C renal; 104% in the test on UO-31 renal; 112% with TK-10 renal; 97.5% in the test on ACHN renal. For the same molecule, the growth with CAKI-1 renal is 101%; with A498 renal it was 117%; in the test with CCRF-CEM leukemia, 112%; in the test with MOLT-4 leukemia it was 93%; in the test with RPMI-8226 leukemia it was 109%; in the test on OVCAR-8 ovarian it was 103%. For the same molecule, the growth with OVCAR-5 ovarian is 103%; in the test with OVCAR-4 ovarian, 92.5%; with SK-OV-3 ovarian, 103%; in the test with OVCAR-3 ovarian it was 112%; in the test on HS 578T breast it was 109%; in the test on NCI/ADR-RES ovarian it was 122%.

For the molecule `CC(C)(C)OC[C@@H]1N=C(c2ccc(Br)cc2)Nc2nc3ccccn3c2C1=O`, the growth was 49.2% in the test on SK-MEL-2 melanoma; 81.6% in the test on EKVX NSCLC; 84.1% in the test with SN12C renal; 52.1% in the test with UO-31 renal; 95.1% in the test on TK-10 renal; 75.3% in the test with ACHN renal. In addition, the growth in the test on CAKI-1 renal is 64.2%; with A498 renal, 66.9%; in the test with CCRF-CEM leukemia it was 67.8%; with SR leukemia, 35.4%; in the test on RPMI-8226 leukemia it was 67.5%; in the test with OVCAR-8 ovarian it was 79.5%. In addition, the growth in the test with OVCAR-5 ovarian was 105%; with OVCAR-4 ovarian, 82.3%; in the test with SK-OV-3 ovarian, 64.3%; with IGROV1 ovarian, 40.7%; in the test with OVCAR-3 ovarian, 34.2%; in the test on HS 578T breast, 65.2%. Moreover, the growth in the test on NCI/ADR-RES ovarian was 39.7%.

`Fc1ccc(-c2nc(-c3ccc(-c4nc5ccc(F)cc5[nH]4)cc3)no2)cc1`: the growth was 102% in the test on SK-MEL-2 melanoma; 85.1% with EKVX NSCLC; 84.3% in the test on SN12C renal; 84.4% in the test with UO-31 renal; 119% in the test with TK-10 renal; 71% with ACHN renal. Moreover, the growth was 81.3% in the test on CAKI-1 renal; 79.6% in the test with A498 renal; 74.9% in the test with CCRF-CEM leukemia; 94.8% in the test on MOLT-4 leukemia; 88.1% with RPMI-8226 leukemia; 86.5% in the test on OVCAR-8 ovarian. For the same molecule, the growth is -8.43% (active) with OVCAR-4 ovarian; 39.8% in the test on SK-OV-3 ovarian; 74.3% with IGROV1 ovarian; 94.3% in the test on OVCAR-3 ovarian; 71.3% in the test on HS 578T breast; 73.9% in the test on NCI/ADR-RES ovarian.

Regarding `CCCNCCC(C)=O`, the growth is 118% in the test on SK-MEL-2 melanoma; 89.6% in the test with EKVX NSCLC; 102% with SN12C renal; 92.4% with UO-31 renal; 101% in the test with TK-10 renal; 106% with ACHN renal. Further, the growth in the test on CAKI-1 renal was 106%; in the test on A498 renal, 94.2%; with CCRF-CEM leukemia it was 107%; with MOLT-4 leukemia it was 112%; in the test on RPMI-8226 leukemia, 108%; with OVCAR-8 ovarian, 106%. Besides, the growth is 101% with OVCAR-5 ovarian; 107% in the test with OVCAR-4 ovarian; 116% in the test on SK-OV-3 ovarian; 118% in the test on IGROV1 ovarian; 89.9% with HS 578T breast.
